# Sm TGR inh: blocks Schistosoma mansoni thioredoxin glutathione reductase; Q962Y6; purified TGR, DTNB reduction, TNB absorbance 405 nm; Potency, µM (series often up to 114 µM), for the others: at the top dose activity change, negative = inhibition, most hits filed as inhibitors; hit rate 3% among 360,000; note: nearly all actives have a fitted effect of over 60% in size
#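 First, TGR (20 nM dispensed) and NADPH were mixed with compound. Second, a 15 min room-temperature incubation followed. Third, further NADPH and then DTNB were added to start the reaction. Finally, TNB absorbance was monitored kinetically.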
# AmpC inh no detg: inhibitors of E. coli AmpC beta-lactamase without detergent | P00811 | AmpC nitrocefin hydrolysis, absorbance 480 nm, 0.0001% Triton | Potency, µM (doses to about 57.1 µM), without a hit: top-dose activity change, negative = inhibition, hits mostly inhibitors | hit rate 0.52% among 330,000;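 note: plate controls were no compound for no effect and no enzyme for full effect; nearly all actives have a fitted effect of over 20% in size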
# Target sequence (P00811 whole entry, looked up): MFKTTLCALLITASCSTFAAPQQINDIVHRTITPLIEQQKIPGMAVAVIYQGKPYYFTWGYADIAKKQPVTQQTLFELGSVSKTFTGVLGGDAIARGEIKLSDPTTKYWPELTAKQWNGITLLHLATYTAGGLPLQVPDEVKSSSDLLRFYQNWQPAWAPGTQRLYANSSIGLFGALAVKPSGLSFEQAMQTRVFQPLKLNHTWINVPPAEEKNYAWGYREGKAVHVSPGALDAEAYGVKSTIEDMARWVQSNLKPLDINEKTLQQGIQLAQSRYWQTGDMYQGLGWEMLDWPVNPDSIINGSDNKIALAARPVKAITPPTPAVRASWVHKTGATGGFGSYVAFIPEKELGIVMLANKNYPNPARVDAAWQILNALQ
#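 20 mM phosphate pH 7.0 + 0.01% (detergent screen) or 0.0001% Triton X-100; 5.3 nM AmpC reagent; cpd preinc 15 min RT; nitrocefin (800 uM stock) to start; A480 q20 s × 4 min; Activity was normalised to no-enzyme and no-compound control wells.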
# AmpC detergent: inhibitors of E. coli AmpC beta-lactamase with detergent | Potency, µM (top dose mostly 114 µM), without a hit: at the highest dose activity change, negative = inhibition, most hits filed as inhibitors | P00811 | AmpC hydrolysis of nitrocefin, absorbance 480 nm, 0.01% Triton | hit rate 0.041% among 370,000;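 note: 0% = no-compound wells and -100% = no-enzyme wells; nearly all actives have a fitted effect of over 25% in size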
#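 AmpC (5.3 nM in the dispensed reagent) in 20 mM phosphate pH 7.0 with 0.01% (detergent screen) or 0.0001% Triton X-100 was preincubated with compounds for 15 min at room temperature. Nitrocefin was then added from an 800 uM solution, and hydrolysis was followed at 480 nm.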
# The depositor's hits bear a star; ? = inconclusive; . = no result shown; [ ] = dose if it differs, or a comment. An excerpt weighted towards active compounds, which were near 3.3% of everything screened. Calls come from the whole dose curve; as a rule, active = well fitted curve in the direction sought with a large enough effect; inconclusive = small, poorly fitted or top-dose-only effect, or another doubt; inactive = no such curve, though single readings can be large; an effect the other way counts as inactive or inconclusive. Unless noted, % is set by controls: 0 for no effect and ±100 for the full control effect; potency is the fitted concentration of half-maximal effect.
SMILES,Sm TGR inh,AmpC inh no detg,AmpC detergent
O=C(CCNS(=O)(=O)c1ccccc1)NCC1CCCCC1,0.6%,-22.2%,0.0%
CCOC(=O)C(C)Sc1nc(-c2ccco2)cc(C(F)(F)F)c1C#N (stereo not given),22.4µM*,-3.7%,?
CCOC(=O)[C@]1(C#N)[C@@H]2C=CC(C(C)=O)=CN2[C@@H](C(N)=O)[C@@H]1c1ccsc1,39.8µM*,6.9%,7.6%
Cc1ccc(Cl)cc1N1CCN(C(=O)Cn2nc(C)n3c(cc4sccc43)c2=O)CC1,-7.4%,.,-9.7%
O=c1c(-c2ccco2)[n+]([O-])c2ccccc2n1OCc1c(F)cccc1F,15.8µM*,-9.1%,-1.7%
O=C(OCCc1ccccc1)c1cc(O)c(O)c(O)c1,-20.8%,-22.3%,-8.2%
Cn1c2c(c(=O)n(C)c1=O)CN(CC1CCCO1)CN2 (stereo not given),15.7%,-7.5%,?
CCOc1ccccc1C(=O)OC(C)C(=O)Nc1ccc(S(=O)(=O)N2CCCC2)cc1 (stereo not given),-9.8%,-6.2%,-2.4%
COc1ccc(C)cc1S(=O)(=O)N(C)CC(=O)NCc1ccco1,31.6µM*,59.9%,?
CCN(CC)S(=O)(=O)c1ccc(C)c(NC(=O)COC(=O)CCC(=O)c2cccs2)c1,1.3%,-19.9%,4.5%
COc1ccc(-c2cc(C(F)(F)F)nc(SCC(=O)NCc3ccco3)n2)cc1OC,44.7µM*,162.8%,-4.4%
CCOC(=O)CNC(=O)C1(/C=C/c2ccccc2)CC(=O)N1c1ccc(C)cc1 (stereo not given),0.0%,123.3%,-0.8%
CNC(=S)NNC(=O)Cc1ccccc1,33.8%,0.282µM*,-0.9%
COc1ccc(-c2nc(C)ncc2N=Nc2ccccc2)cc1,13.6%,61.3%,-9.1%
COCCCn1c(=O)c2sccc2n2c(CCCC(=O)N(C)Cc3ccco3)nnc12,-12.4%,8.4%,1.6%
COc1ccc(CNC(=O)c2ccc(-c3nc(CS(=O)c4ccc(C)cc4)c(C)o3)cc2)cc1 (stereo not given),?,.,18.6%
Cc1ccc2c(C(=O)CN3CCSCC3)c(C)[nH]c2c1,?,-11.2%,-6.8%
N#CC1=C(N)Oc2c(c(=O)oc3ccccc23)C1c1cccnc1 (stereo not given),0.1%,-14.7%,-16.7%
COc1ccc2[nH]c3c(c2c1)CCN=C3C,-18.7%,-17.3%,?
CCC(=O)Nc1c(C)ccc2nsnc12,9.4%[11.4 µM],-30.2%,-11.8%
CCCn1c(CN2CCN(C(=O)c3ccco3)CC2)nc2cc(S(=O)(=O)N(C)C)ccc21,28.2µM*,173.4%,-10.5%
O=C(Oc1ccc2c(=O)c(Cl)coc2c1)c1cccnc1,31.6µM*,-9.3%,?
O=C(NC1CC2CCCC(C1)N2C(=S)Nc1ccc(Cl)cc1)C1CC1 (stereo not given),-17.1%,-21.8%,-12.0%
N=c1c2c(-c3ccccc3)c(-c3ccccc3)n(Cc3ccco3)c2ncn1CCCO,28.2µM*,85.4%,2.3%
CCOC(=O)c1sc(N(Cc2ccccc2)C(=O)COC(=O)c2ccccc2O)nc1C,-7.6%,-23.4%,1.3%
SMILES,Sm TGR inh,AmpC inh no detg,AmpC detergent
N#Cc1c[nH]n2c(NC3CCCC3)c(-c3ccc(Cl)cc3)nc12,2.5%,.,16.8%
COC(=O)Cn1c(-c2ccc(OC)cc2)c(-c2ccc(OC)cc2)nnc1=O,79.4µM*,25.6%,?
CCN1CCN(CCCNC(=O)c2cc3c(=O)n(C)c4ccccc4c3s2)CC1,-31.9%,.,5.6%
CCCCn1cc(S(=O)(=O)c2ccc(C)c(C)c2)c(=O)c2cc(F)c(N(CC)CC)cc21,-0.3%,.,12.0%
Cc1nn(Cc2ccccc2)c(Cl)c1C(=O)OCC(=O)NC(=O)NC12CC3CC(CC(C3)C1)C2,-0.4%,-40.9%,-12.2%
CCCNC(=O)c1ccc(-c2nc(CS(=O)(=O)c3ccc(C)cc3)c(C)o2)cc1,39.8µM*,.,2.8%
COC(=O)/C=C/c1ccc2c(c1)OCO2,-1.0%,-10.0%,-0.9%
COc1cc(C=O)ccc1OCC(=O)NC(C)(C)C,.,-2.2%,0.1%
COc1ccccc1NC(=O)CC(c1ccc(F)cc1)c1ccco1 (stereo not given),?,-36.9%,11.2%
Cc1ccc(CSc2sc(C(=O)c3ccccc3)c(N)c2C#N)cc1,-15.4%,10µM*,0.0%
O=C(Cc1csc(-c2ccccc2)n1)NCc1ccco1,39.8µM*,-0.4%[11.4 µM],-13.5%
Oc1ccc2c3c1O[C@H]1c4oc5ccccc5c4C[C@@]4(O)[C@@H](C2)N(CC2CC2)CC[C@]314,-5.5%,6.0%,-1.8%
CCc1nc(Nc2ccc(N3CCN(C(C)=O)CC3)cc2)c2oc3ccccc3c2n1,-31.6%,183.1%,35.5µM*
O=C(/C=C\NCC(=O)c1ccccc1)c1ccc(F)cc1,?,17.8µM*,1.1%
CCc1nc(Cl)c(C#N)c2c1CCCC2,-3.0%,-18.9%,-4.9%
COc1ccccc1C(=O)NCCC(=O)NCc1ccccn1,-4.3%,-10.7%,2.1%
COc1cccc(-c2nc(SC(C(C)=O)C(=O)N(C)C)c3c(=O)n(C)c(=O)n(C)c3n2)c1 (stereo not given),-1.8%,.,21.4%
CCN(CC)C(=O)NCc1c(C)cc(C)cc1C,0.6%,-4.6%[11.4 µM],-10.5%
Cn1c(C(C#N)C(=O)c2sc3ccccc3c2Cl)nc2ccccc21 (stereo not given),-26.8%,-38.0%,?
COc1ccc(S(=O)(=O)c2nnn(-c3cc(Cl)c(OC)cc3OC)c2C)cc1,3.1%,.,16.9%
Cc1ccc(-c2noc(C3CCCN(C(=O)c4ccc(Cl)cc4)C3)n2)o1 (stereo not given),12.2%,67.4%,5.1%
Oc1cc2c(cc1O)[C@H]1c3ccc(O)c(O)c3OC[C@@]1(O)C2,2.24µM*,-15.6%,0.5%
CCC(C)c1ccccc1NC(=O)C(C)Sc1n[nH]c(N)n1 (stereo not given),-3.6%,-19.4%,-4.7%
O=C(NCc1ccccc1F)C(=O)NCC(c1cccs1)S(=O)(=O)c1cccs1 (stereo not given),?,.,3.1%
COc1ccc2c(Sc3ccc(Cl)cc3)c(C(=O)N3CCCCC3)[nH]c2c1,-11.4%,.,-1.9%
Cc1cccc(CS(=O)(=O)c2ncc(Cl)c(C(=O)Nc3nc4ccc(F)cc4s3)n2)c1,-28.1%,.,9.8%
CCOC(=O)Cn1c(=O)oc2cc(S(=O)(=O)N3CCN(c4ccccc4OC)CC3)ccc21,7.4%,.,-1.0%
Cc1ccccc1NS(=O)(=O)c1cc(C(=O)NCCSC2CCCCC2)ccc1C,3.8%,1.26µM*,-3.0%
CCOc1ccc(CCNC(=O)C2CCN(Cc3nc(-c4ccccc4C)oc3C)CC2)cc1OCC,-0.5%,.,?
